# Test results as given in PubChem BioAssay (NCI).
# About 83,000 compounds went through this panel and 20% of them were active in at least one assay; those are over-represented in the sample as a whole.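 Growth was measured after 48 h exposure to one concentration of compound in 96-well plates. Values under 10 count as active.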 A number with no mark means an inactive call. Calls of active or inactive are those of the source.
# Test system: HCT-116 colon
# Experiment: NCI-60 one-dose screen, 48 h (100 = growth as untreated, 0 = no growth, -100 = all killed)
# Conditions: 10 µM unless noted
row,SMILES,growth
1,CC1=C(C(=O)Nc2ccccc2)C(c2cccc3ccccc23)n2c(nc3ccccc32)N1 (configuration not stated),0.0484% (active)
2,COc1ccc(NC(=O)CSc2nnc(-c3ccc(-c4nc5ccccc5[nH]4)cc3)o2)cc1,2.37% (active)
3,COc1cc2cc(C(=O)N3C[C@@H](CCl)c4c3cc(OC(=O)N(C)CCSSCCN3CCOCC3)c3ccccc43)[nH]c2c(OC)c1OC,-12.9% (active)
4,CC(=O)C[n+]1cccc2c3ccccc3ccc21,87.4%
5,CC[C@]12C=CCN3CC[C@]4(C(=C(C(=O)OC)C1)Nc1cc(OC)c([C@@H]5[C@H]6O[C@H]6[C@@]6(CC)CC(C(=O)OC)=C7Nc8cc(O)ccc8[C@@]78CCN5[C@@H]68)cc14)[C@@H]32,-72.3% (active)
6,Cc1ccccc1Nc1nnc(-c2c[nH]c3ccccc23)o1,19.3%
7,COc1cncc(-c2ccc3ncnc(N4CCc5ccc(Cl)cc54)c3c2)c1,-58% (active)
8,Clc1ccc2c(NCCNC34CC5CC(CC(C5)C3)C4)ccnc2c1,-40.1% (active)
9,Cn1cc(-c2cc(N)n3nc(-c4c[nH]c5ccccc45)cc3n2)c2cc(Br)ccc21,-77.7% (active)
10,Cc1nn(-c2ccccc2)c2nc(C)n(CC(=O)N/N=C/c3cccc([N+](=O)[O-])c3)c(=O)c12,87.6%
11,Cc1ccc(S(=O)(=O)Nc2ccc(-c3ccc4c(c3)NC(=O)/C4=C\c3ccc[nH]3)cc2)cc1,60.6%
12,O=C1c2cccc3c(N4CCN(c5ccccc5)CC4)ccc(c23)C(=O)N1c1cccc(-c2nn(-c3ccccc3)cc2-c2nc3ccccc3s2)c1,101%
13,COc1ccc(-c2cc(-c3cc(C(C)C)c(O)cc3C)nn2-c2ccc(S(N)(=O)=O)cc2)cc1,27.4%
14,Clc1ccc(-c2nc3c4c(-c5ccccc5)c(-c5ccccc5)n(Cc5ccccc5)c4ncn3n2)cc1,3.25% (active)
15,Cc1ccc(-c2cc(C(=O)N=Nc3c(O)[nH]c4ccc(F)cc34)c3ccccc3n2)cc1,21%
16,COc1ccc(/C=C/c2nc3ccccc3n3c(-c4cccc([N+](=O)[O-])c4)nnc23)cc1,-76.2% (active)
17,O=C(c1ccc(O)cc1)C1[C@H](c2ccc(Cl)cc2)[C@@H](c2ccccc2)NC12C(=O)Nc1ccccc12 (some centres not stated),-76.8% (active)
18,N#C/C(=C1/C(=O)Nc2ccccc21)c1nnc(NC(=O)c2ccc(-n3c(=O)[nH]c4ccccc4c3=O)cc2)s1,22.8%
19,CN(C(=O)CN1C(=O)/C(=C/c2ccco2)SC1=S)C1CCS(=O)(=O)C1 (configuration not stated),96.7%

row,SMILES,growth
1,COc1c2c(cc3c1C(CCc1ccccc1)N(C)CC3)OCO2 (configuration not stated),3.07% (active)
2,COc1cc(C2CC(c3ccc(F)cc3)=Nc3c(N)nc(N)nc3N2)ccc1Oc1nc(Nc2ccc(F)cc2)nc(N(C)C)n1 (configuration not stated),6.9% (active)
3,CC(C)C[C@H](NC(=O)CNC(=O)C[C@H]1O[C@@H]2OC3(C)CC[C@H]4[C@H](C)CC[C@@H]([C@H]1C)[C@@]24O3)B(O)O,-67.2% (active)
4,Cc1[nH]nc2ccc3nc(-c4cnn(CCO)c4)c4c(c3c12)CCCC4,33.8%
5,CCCN(CCC)S(=O)(=O)c1ccc(C(=O)O)cc1.CCCN(CCC)S(=O)(=O)c1ccc(C(=O)O)cc1.[Cl][Pt+2][Cl].[NH2-].[NH2-],2.04% (active)
6,COc1ccc(N=Nc2c(N)nn3c(-c4ccc5c(c4)C=S=C5)ccnc23)cc1,20.1%
7,O=C(NNC(=O)c1ccc(OCc2nc3ccc(Cl)cc3[nH]2)cc1)Nc1ccc(Cl)c(Cl)c1,26.1%
8,Cc1nc(Nc2ccccn2)sc1C1=NNC(c2ccccc2F)C1 (configuration not stated),34.3%
9,COc1ccc(-c2nc3ccccc3n2CC(=O)N=Nc2c(O)[nH]c3ccc(Br)cc23)cc1,51.9%
10,CC[C@]12C=CCN3CC[C@@]4(c5ccc(OC)cc5N(C)[C@H]4[C@@](O)(C(=O)OC)[C@@H]1OC(=O)CCC[P+](c1ccc(OC)cc1)(c1ccc(OC)cc1)c1ccc(OC)cc1)[C@@H]32,-68.8% (active)
11,COc1ccc(-c2cc(C(=O)N=Nc3c(O)[nH]c4ccc(Cl)cc34)c3ccccc3n2)cc1OC,101%
12,Fc1ccc(Nc2nnc(-c3c[nH]c4ccccc34)o2)cc1,90.3%
13,O=C(NN1C(=O)/C(=C/C=C/c2ccc([N+](=O)[O-])o2)SC1=S)c1ccc(O)cc1,-85.1% (active)
14,Cc1cccc(-c2ccccc2Oc2ccc3nnc(Cl)n3n2)c1,104%
15,C[C@H](NC(=O)c1ccc2c(-c3ccc(C(F)(F)F)cc3)cccc2c1)c1ccccn1,35.4%
16,Cc1ccc(C(=O)Nc2cc(-c3ccccc3)cc(C(F)(F)F)c2)cc1C#Cc1cnc2cccnn12,32.2%
17,O=[N+]([O-])c1cccc(-c2nnc3c(/C=C/c4ccc(F)cc4)nc4ccccc4n23)c1,81.1%
18,O=C1Nc2cc(-c3ccc(NS(=O)(=O)c4ccc(C(F)(F)F)cc4)cc3)ccc2/C1=C/c1ccc[nH]1,2.8% (active)
